This note sets out measurements from PubChem BioAssay (NCATS).

Results filed as inconclusive are left out. Entries that show only a call come without a potency. Active and inactive are the calls of the source. Unless noted, the rule behind the calls is not given here.

The nature of assay [1]: Drug repurposing screens with cells derived from glioblastoma tumor samples (AID 1345199; active = well fitted inhibition curve with a large enough effect; note: potency is the fitted concentration of half-maximal effect; nearly all actives have a fitted effect of over 40% in size). The following applies: GBM patient neurospheres viability, ATP luminescence, 48 h; tumour line D. The essentials:
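Four patient lines of CD133+ GBM neurospheres were screened at several concentrations; hits were retested in those lines plus three slower-growing GBM lines, using 48-hour treatment and ATP-based viability.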

Assay [2] can be described thus: qHTS assay for small molecule activators of the human pregnane X receptor (PXR) signaling pathway (AID 720659). The following applies: DPX-2 HepG2 CYP3A4-luciferase, 24 h; series mostly up to 92.3 µM.

Consider `Clc1ccc(COC(Cn2ccnc2)c2ccc(Cl)cc2Cl)cc1` (stereo not drawn), for which the Potency in assay [1] is 12.6 µM (active).
`C[C@H]1O[C@@H](O[C@H]2[C@@H](O)C[C@H](O[C@H]3[C@@H](O)C[C@H](O[C@H]4CC[C@@]5(C)[C@H](CC[C@@H]6[C@@H]5CC[C@]5(C)[C@@H](C7=CC(=O)OC7)CC[C@]65O)C4)O[C@@H]3C)O[C@@H]2C)C[C@H](O)[C@@H]1O`: in assay [2], the result was inactive.
The same measure, in the same setting: to `Oc1cc(Cl)ccc1Oc1ccc(Cl)cc1Cl` belongs “inactive”.
